Pf growth 48h: inhibits P. falciparum growth in the first generation, 48 h | AID 504832 | 5.9% of 310,000 active | Potency, µM (titrated, usually from 28.7 µM), for inactives: at the highest dose activity change, negative = inhibition, hits mostly inhibitors | P. falciparum luciferase growth in erythrocytes, 48 h; note: potency is the fitted concentration of half-maximal effect; % is set by controls: 0 for no effect and ±100 for the full control effect
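Read-out is firefly luciferase luminescence from an integrated reporter in P. falciparum, so falling signal marks reduced parasite growth. Infected erythrocytes were at 2% hematocrit and 0.1% parasitemia (final) in Albumax-supplemented RPMI 1640.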
SARS PLpro yeast-1: blocks SARS-CoV papain-like protease in a yeast assay | S. cerevisiae expressing SARS-CoV PLpro, growth rescue | Potency, µM (titrated, usually from 32.9 µM), without a hit: at the top dose activity, positive = growth rescue, most hits filed as activators | AID 485353 | 0.19% of 330,000 active; calls by dose curve; note: potency is the fitted concentration of half-maximal effect; 0% is about no effect; nearly all actives have a fitted effect of over 55% in size
Sm TGR inh: S. mansoni TGR enzyme inhibition. 3% of 360,000 active. Q962Y6. Potency, µM (titrated, usually from 114 µM), for the others: at the top dose activity change, negative = inhibition, hits mostly inhibitors. purified TGR, DTNB reduction, TNB absorbance 405 nm. AID 485364; note: potency is the fitted concentration of half-maximal effect; % is set by controls: 0 for no effect and ±100 for the full control effect; nearly all actives have a fitted effect of over 60% in size
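First, TGR (20 nM dispensed) and NADPH were mixed with compound. Second, a 15 min room-temperature incubation followed. Third, further NADPH and then DTNB were added to start the reaction. Finally, TNB absorbance was monitored kinetically.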
Pf growth 96h: P. falciparum growth inhibition at 96 hours; P. falciparum luciferase reporter growth, 96 h; Potency, µM (titrated, usually from 28.7 µM), for the others: top-dose activity change, negative = inhibition, most hits filed as inhibitors; 6.9% of 320,000 active; AID 504834; note: potency is the fitted concentration of half-maximal effect; % is set by controls: 0 for no effect and ±100 for the full control effect
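P. falciparum expressing integrated firefly luciferase grown in erythrocytes (2% hematocrit, 0.05% parasitemia final) with compounds for 96 hours at 37 C, 5% CO2. Growth inhibition read as loss of luminescence after adding luciferase detection reagent.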
SARS PLpro yeast-2: Rescues yeast growth by inhibiting SARS-CoV PLpro; shares compounds with SARS PLpro yeast-1; yeast expressing SARS-CoV PLpro, growth phenotype rescue; calls only; 19% of 1,000 active; AID 652038; call rule not given here
* = called active by the depositor; i = inactive; ? = inconclusive; . = no result shown; + = active, no number; [ ] = dose if it differs, or a comment. Rows were chosen to be rich in hits. Some 12% of all compounds tested hit in one or more screens of this group. Unless noted, calls come from the whole dose curve; as a rule, active = well fitted curve in the direction sought with a large enough effect; inconclusive = small, poorly fitted or top-dose-only effect, or another doubt; inactive = no such curve, though single readings can be large; an effect the other way counts as inactive or inconclusive.

SMILES | Pf growth 48h | SARS PLpro yeast-1 | Sm TGR inh | Pf growth 96h | SARS PLpro yeast-2
COc1ccc(-c2cc(=NCCCCCC(=O)O)c3cc(C)ccc3o2)cc1 | 5% | 6% | 21% | ? | .
CCc1ccc(OCc2nnc(SCCN3CCOCC3)n2CC)cc1 | -29% | ? | -10% | . | i
CC1Cc2nc(SCC(=O)N3CCOCC3)n(C)c(=O)c2S1 (stereo not drawn) | -3% | 3% | 0% | -2% | .
Cc1ccccc1OCC(=O)Nc1ccc(OCc2cc(=O)n3ccccc3n2)cc1 | . | . | 5% | . | .
Cc1ccc(N2CN(Cc3ccco3)CNC2=S)c(C)c1 | ? | ? | -6% | ? | ?
O=C(N/N=C/C1CC=CCC1)c1ccc(Cl)cc1O (stereo not drawn) | 1% | 11µM* | -1% | 2.3µM* | i
O=C(COC(=O)c1ccc(S(=O)(=O)N2CCCCCC2)cc1)NCc1ccc(F)cc1 | ? | ? | -11% | 47% | +
Cc1cc(Cl)ccc1NC(=O)NC1CCN(S(=O)(=O)c2ccc(F)cc2)CC1 | . | ? | -8% | ? | ?
CCOC(=O)N1CCC(N2Cc3cccc(C(=O)N4CCN(C5CCCCC5)CC4)c3C2=O)CC1 | . | 20µM* | -4% | ? | i
CC(=O)CSc1nnc(-c2ccncc2)n1C | . | ? | -25% | -22% | i
Cn1c(=O)n(C)c2cc(NC(=O)CCl)ccc21 | 1.5µM* | 10µM* | 18µM* | ? | +
COc1cc(NC(=O)Cn2cnc3sc(C)c(S(=O)(=O)N4CCC(C)CC4)c3c2=O)cc(OC)c1OC | . | . | -1% | . | .
Cn1cnc([N+](=O)[O-])c1C(=O)Nc1cccc([N+](=O)[O-])c1 | 37% | -4% | 5% | 25% | .
Oc1ccc2n[nH]nc2c1 | 2% | ? | -2% | -11% | i
CC(=O)Nc1cccc(NC(=O)CSc2ccc(-c3sc(-c4ccccc4)nc3C)nn2)c1 | . | . | 2% | . | .
Cc1occc1C(=O)N/N=C/c1ccc(Cl)c([N+](=O)[O-])c1 | 7% | ? | 8% | -7% | ?
CCN1C(=O)c2ccccc2Sc2ccc(C(=O)O)cc21 | . | 0% | 0% | 8% | .
O=C(CSc1nc2ccccc2c(=O)[nH]1)Nc1ccc(C(=O)O)cc1 | 40% | 2% | -1% | 21% | .
CCOC(=O)c1ccc(N2CC3=C(C2=O)C(c2ccc(OC)cc2)NC(=O)N3C)cc1 (stereo not drawn) | . | . | 13% | . | .
NC(=O)c1c(NC(=O)Cc2ccccc2)sc2c1CCN(Cc1ccccc1)C2 | ? | 1% | 2% | ? | .
O=C(NCCCO)/C(=C\c1cn(-c2ccccc2)nc1-c1cccnc1)NC(=O)c1ccccc1 | -9% | ? | -2% | ? | .
CC(=O)Nc1sc2c(c1CN1CCCC1)CCCC2 | ? | 0% | -29% | ? | .
O=C(COc1c(F)c(F)c(C(F)(F)F)c(F)c1F)Nc1ccc(N2CCOCC2)c(Cl)c1 | ? | -34% | 5% | ? | .
Cc1ccc(CN2CCN(/N=C/c3sccc3C)CC2)c(C)c1 | 13% | 11µM* | 6% | 20% | i
Cc1ccc2nc3c(cc(C#N)c(=O)n3-c3nnc(SCc4ccc(F)cc4)s3)c(=O)n2c1 | . | . | -13% | . | .
SMILES | Pf growth 48h | SARS PLpro yeast-1 | Sm TGR inh | Pf growth 96h | SARS PLpro yeast-2
c1ccc(CNc2nc3ccccc3[nH]2)cc1 | -23% | 0% | 9% | -4% | .
O=C(CSc1nnc(-c2cccnc2)s1)Nc1ccccc1 | 19% | ? | 15% | 1% | +
O=C(NCc1ccccn1)c1c(-c2ccccc2)sc2ccccc12 | . | 2% | . | . | .
COC(=O)CCCn1c(C)cc(C(=O)CCl)c1C | ? | 11µM* | 7.9µM* | ? | +
O=C(CSc1oc(-c2ccc(F)cc2)nc1S(=O)(=O)c1ccc(F)cc1)NCC1CCCO1 (stereo not drawn) | -3% | ? | -3% | . | i
Cc1ccc(C)c(NC(=O)CSc2nc3c([nH]c4ccccc43)c(=O)n2-c2ccc(F)cc2)c1 | . | . | 6% | . | .
O=C(C1CC(=O)N(c2ccccc2)C1)N1CCN(c2ccc(F)cc2)CC1 (stereo not drawn) | -24% | 5% | -6% | 10% | .
Fc1cc(F)cc(Nc2nc(Cl)nc(NC3CCCC3)n2)c1 | 1% | 0% | 7% | ? | .
N#CC1=C(N)Oc2c(ccc3cccnc23)C1c1cccnc1 (stereo not drawn) | ? | ? | 20µM* | . | i
CCNC(=S)NN(c1ccccc1)c1ccccc1 | . | 14µM* | -8% | ? | +
N#CC1C(=O)NC(N2CCN(c3ccccc3)CC2)=NC12CCCCC2 (stereo not drawn) | -17% | 16µM* | -2% | 0%[5.75 µM] | i
COc1ccc(Nc2nc(-c3ccc(C)cc3)nc3ccccc23)c(OC)c1 | . | . | 14% | . | .
COCCNC(=S)N/N=C(\C)c1ccc(OC)cc1 | -21% | 22µM* | ? | -10% | +
Cc1nn(-c2ccccc2)c(N2CCCC2)c1/C=N/O | 0% | 2% | 4% | . | .
CCOC(=O)C(NC(C)=O)C(OC(C)=O)c1cccc([N+](=O)[O-])c1 (stereo not drawn) | 40% | 2% | 9% | 10% | .
CN1CCN(Cc2cc(Cl)c3cccnc3c2OC(=O)c2cccs2)CC1 | ? | 11µM* | -3% | ? | i
CC(C)(C)C1=C(C#N)C(c2cccnc2)C(C#N)=C(N)O1 (stereo not drawn) | -22% | 18µM* | ? | -1% | i
COc1cccc(-n2ccnc2SCC(=O)Nc2nc3ccc(C)cc3s2)c1 | . | . | -1% | . | .
CCN(CC)c1cc(C(F)(F)F)nc(-c2ccccn2)n1 | ? | 3% | 1% | ? | .
O=C(CC(c1ccccc1)c1cc(Cl)ccc1O)NCCCN1CCOCC1 (stereo not drawn) | ? | 0% | -7% | -13% | .
O=C(NNS(=O)(=O)c1ccccc1[N+](=O)[O-])c1cc2ccccc2cc1O | 14% | -6% | 0% | -18% | .
Cc1cccc(C)c1NCC(=O)N1CCN(Cc2ccccc2)CC1 | -13% | -1% | 1% | -12% | .
CC(C)(C)c1cc(C(=O)N/N=C/c2ccccc2O)n(-c2ccccc2)n1 | ? | 14µM* | -10% | ? | i
COCCNC(=S)N/N=C(\C)c1ccc2cc(OC)ccc2c1 | ? | 8.9µM* | -11% | ? | i
COc1ccc(/C=N/NC(=O)c2nc(-c3ccccc3)n(-c3ccccc3)n2)c(O)c1 | ? | 2.8µM* | -2% | 11% | +
CC(C)(C)OC(=O)N1CCC(c2c(C(=O)NC3CCN(Cc4ccccc4)CC3)cnn2-c2ccc(F)cc2F)CC1 | . | . | 4% | . | .
Cc1ccc(S(=O)(=O)c2c(C)nn(C(C)(C)C)c2OC(=O)C2CCCC2)cc1 | -20% | -16% | 17% | 11% | .
Oc1ccc(/C=N/Nc2cc(N3CCCC3)nc(N3CCCC3)n2)cc1O | ? | ? | -34% | ? | i
Cc1ccc(OCc2cc(C(=O)N(C)CCc3nc4ccccc4[nH]3)no2)cc1C | ? | -7% | -12% | 63% | .
Cc1cc(C)nc(SCc2ccc(C(=O)N/N=C/c3cccc(O)c3O)cc2)n1 | 10µM* | 3.2µM* | -16% | 4.7µM* | +

Screening results deposited in PubChem by National Center for Advancing Translational Sciences (NCATS).
